The values below come from article doi:10.1101/2024.03.05.583629.

The target in this assay is pT7_6His-AlfaTag-HOXD13 (human, UniProt P35453 263-343). Nature of the assay: PADIT-seq. The conditions noted are these: dsDNA, one strand shown.
pT7_6His-AlfaTag-HOXD13, sequence (P35453 263-343): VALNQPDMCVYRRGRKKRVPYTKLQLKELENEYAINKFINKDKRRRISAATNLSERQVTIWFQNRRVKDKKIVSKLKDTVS
Sequence “CTCGAGGATATCAAGATCTGGCCTCGGCGTTTTAGTTGGAACCTCTAGCTAGCCGACTCACTATAGGGATAATCGCCCTGAGCAAAGACC” came in with a binding signal of 0.145 ± 0.11 log2FC.

In the case of “CTCGAGGATATCAAGATCTGGCCTCGGCTTTCTAAAAGGAACCTCTAGCTAGCCGACTCACTATAGGGATAATCGCCCTGAGCAAAGACC”, the binding signal is -0.511 ± 0.118 log2FC.

“CTCGAGGATATCAAGATCTGGCCTCGGCTTTTTAGGTGGAACCTCTAGCTAGCCGACTCACTATAGGGATAATCGCCCTGAGCAAAGACC”: the binding signal was -0.0749 ± 0.107 log2FC.

On to “CTCGAGGATATCAAGATCTGGCCTCGGCAATGTAAAAGGAACCTCTAGCTAGCCGACTCACTATAGGGATAATCGCCCTGAGCAAAGACC”, for which the binding signal was determined as 0.947 ± 0.0815 log2FC.

The sequence “CTCGAGGATATCAAGATCTGGCCTCGGCATTTTAAGGGGAACCTCTAGCTAGCCGACTCACTATAGGGATAATCGCCCTGAGCAAAGACC” showed a binding signal of 1.95 ± 0.0802 log2FC.

With “CTCGAGGATATCAAGATCTGGCCTCGGCCCACTAAAAGGAACCTCTAGCTAGCCGACTCACTATAGGGATAATCGCCCTGAGCAAAGACC”, the binding signal stood at 1.42 ± 0.114 log2FC.

On to “CTCGAGGATATCAAGATCTGGCCTCGGCATTTTAACTGGAACCTCTAGCTAGCCGACTCACTATAGGGATAATCGCCCTGAGCAAAGACC”, for which the binding signal is 1.48 ± 0.0833 log2FC.

“CTCGAGGATATCAAGATCTGGCCTCGGCAATTGGGCGGGAACCTCTAGCTAGCCGACTCACTATAGGGATAATCGCCCTGAGCAAAGACC” displayed a binding signal of -0.563 ± 0.097 log2FC.

In turn, “CTCGAGGATATCAAGATCTGGCCTCGGCGTTTTATACGGAACCTCTAGCTAGCCGACTCACTATAGGGATAATCGCCCTGAGCAAAGACC” had a binding signal of 2.62 ± 0.0803 log2FC.

The sequence “CTCGAGGATATCAAGATCTGGCCTCGGCCCAATAAAAGGAACCTCTAGCTAGCCGACTCACTATAGGGATAATCGCCCTGAGCAAAGACC” yielded a binding signal of 2.95 ± 0.095 log2FC.

“CTCGAGGATATCAAGATCTGGCCTCGGCTCACCACGCGGAACCTCTAGCTAGCCGACTCACTATAGGGATAATCGCCCTGAGCAAAGACC” yielded a binding signal of -1.05 ± 0.123 log2FC.

In the case of “CTCGAGGATATCAAGATCTGGCCTCGGCGGTGTAAAAGGAACCTCTAGCTAGCCGACTCACTATAGGGATAATCGCCCTGAGCAAAGACC”, the binding signal was 0.668 ± 0.0814 log2FC.

For “CTCGAGGATATCAAGATCTGGCCTCGGCGAGTTAAAAGGAACCTCTAGCTAGCCGACTCACTATAGGGATAATCGCCCTGAGCAAAGACC”, the binding signal was determined as 0.985 ± 0.0828 log2FC.
